CHOP inh = blocks CHOP induction under ER stress; CHO-K1 CHOP-promoter luciferase, tunicamycin-induced, 15-18 h; inhibition, % at 10 µM; 220,000 compounds, 3.8% hits; AID 2732;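 active means compounds that reduced the stress-induced luciferase reporter signal by more than about 70% of percent inhibition, limit read from the data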
MITF TRPM1 inh = MITF TRPM1 promoter inhibition in SK-MEL-5 cells | inhibition, % at 12.5 µM | 330,000 compounds, 0.83% hits | SK-MEL-5 TRPM1 promoter luciferase, 24 h;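 active means mean inhibition across replicates of 60% or more, whatever share of single replicates reaches that level; inconclusive means some that reach 60%, reason not given; inactive means mean inhibition across replicates below 60%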
KKLEB tox = CF airway cell cytotoxicity counter-screen. KKLEB CF airway cells viability, ATPlite luminescence, overnight; hits give low values; cells stimulated with P. aeruginosa culture filtrate. activity change (cytotoxicity), % at 5 µM. 360,000 compounds, 0.36% hits. AID 602141;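 active means corrected activity change at or below -50% at 5 µM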
CF NFkB block = cystic fibrosis NF-kB activation inhibition; AID 588850; KKLEB NF-kB-GFP reporter, PAF-induced, GFP fluorescence overnight; 360,000 compounds, 0.86% hits; inhibition, % at 5 µM;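 active means at least 50% inhibition at 5 µM, scaled per plate between neutral and stimulator controls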;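 further: PAF is a Pseudomonas aeruginosa culture filtrate used as stimulus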
Peg3 prom inh = inhibitors of Peg3 promoter; HeLa PEG-Prom luciferase reporter, luminescence, overnight; inhibition, % at 20 µM; 360,000 compounds, 1.7% hits; AID 588405;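 active means inhibition of at least 50% at 20 µM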
HIF-2a inh = inhibitors of HIF-2a; inhibition, % at 18.8 µM; 360,000 compounds, 0.72% hits; 786-0 RCC cells HIF-2a reporter, luciferase luminescence, overnight;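 active means inhibition of the luminescence signal of 40% or more relative to plate controls, in a single-dose primary screen at 18.75 µM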
CHOP inh conf = confirmation of CHOP induction inhibitors; shares compounds with CHOP inh; CHO-CHOP promoter luciferase reporter, tunicamycin-induced, luminescence; inhibition, % at 10 µM; 2,100 compounds, 45% hits; AID 504437;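 active means mean of three repeat readings of reporter signal inhibition above a set limit, cut at about 70% in these data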
Large screens that a line does not name were inactive (follow-up assays come after a bar, where shown). This is a sample that favours compounds with a hit; in the whole collection about 4.3% have one here.

c1cc2c(cc1C1CCCCC1)c1c3n2CCCNC3CCC1 (stereo not given)	MITF TRPM1 inh 98.9, Peg3 prom inh 103.9 (no result: CHOP inh) | CHOP inh conf inactive
CCCOc1ccc(/C=c2\sc3nc(-c4ccco4)nn3c2=O)cc1OCC	none
Cc1cccc2cc3c(nc12)SC(=NCC1CCCO1)N(Cc1ccco1)C3 (stereo not given)	CHOP inh 103 | CHOP inh conf inactive
Cc1oc2c(C)c(O)ccc2c(=O)c1-c1cnn(-c2ccccc2)c1	CHOP inh 103.7 | CHOP inh conf inactive
CC1=Nc2nc(N3CCCCC3)c(C#N)c3c4c(nc(c23)N1)N(c1ccc(C(C)C)cc1)C(=O)C4	CHOP inh 108 | CHOP inh conf 83
O=C(Cn1c(C(F)(F)F)nc2ccccc21)N=Nc1c(O)[nH]c2ccc(Br)cc12	CHOP inh 106 | CHOP inh conf 116
COc1ccc(-c2c(-c3ccsc3)oc3c2C(O)CCC3)cn1 (stereo not given)	none (no result: CHOP inh, MITF TRPM1 inh, KKLEB tox, CF NFkB block, Peg3 prom inh)
Oc1cc(NCc2ccc(Cl)cc2)cc2cccnc12	none (no result: CHOP inh)
Cc1ccc(NC(=O)CCl)cc1S(=O)(=O)N1CCCCCC1	CHOP inh 108, MITF TRPM1 inh inconclusive | CHOP inh conf 134
Cc1cc(Oc2cc(N)cc([N+](=O)[O-])c2)ccc1Cl	CHOP inh 102 | CHOP inh conf inactive
CCCCC[C@@H]1C=C(C(=O)O)[C@H](c2cccc(C)c2)N1S(=O)(=O)c1ccc(C)cc1	none (no result: CHOP inh)
COc1ccccc1NCC(O)Cn1c2ccccc2c2ccccc21 (stereo not given)	CHOP inh 100 | CHOP inh conf inactive
C=CCOC(=O)/C=C/C(=O)NC(N)=O	none
CCOc1ccc2c(c1)C(C)=CC(C)(C)N2	none (no result: CHOP inh)
CCOC(=O)CSc1nc2ccccc2c(=O)n1CC1COc2ccccc2O1 (stereo not given)	none
CCOC(=O)C1CCCN(C(=O)C2(c3ccc(Cl)cc3)CCCC2)CC1 (stereo not given)	none (no result: CHOP inh, MITF TRPM1 inh)
CC1CCN(S(=O)(=O)c2ccc3c(c2)C(=NO)c2cc(S(=O)(=O)N4CCC(C)CC4)ccc2-3)CC1	CHOP inh 108, MITF TRPM1 inh 100, CF NFkB block 83, Peg3 prom inh 100 | CHOP inh conf 138
Oc1ccc(C[C@@H]2CNCCN2CC2CCCCC2)cc1	none (no result: CHOP inh)
O=C1C(C2=NC(c3ccccn3)C3C(=O)N(c4ccc(OC(F)(F)F)cc4)C(=O)C23)=C(O)c2ccccc21 (stereo not given)	CHOP inh 105, MITF TRPM1 inh 75 | CHOP inh conf 117
O=C(Nc1nc2c(Cl)cccc2s1)c1ccc([N+](=O)[O-])o1	none (no result: CHOP inh)
Cc1ccc(-c2cc(N)n[nH]2)cc1	none
COc1ccc(Nc2nc(N)nc(CCl)n2)cc1	none
CN(Cc1ccccc1)C(=O)COC(=O)CCN1C(=O)C2CC=CCC2C1=O (stereo not given)	none (no result: CHOP inh)
CCOC(=O)C(C)Sc1nc2c([nH]c3ccccc32)c(=O)n1C (stereo not given)	none
Cn1c(SCC(=O)Nc2ccc3[nH]c(=O)[nH]c3c2)nnc1-c1ccccc1	none (no result: CHOP inh)
CC(C)(C)NC(=O)C(c1cc2ccccc2o1)n1c(-c2ccc(-c3ccccc3)cc2)nc2ccccc21 (stereo not given)	none (no result: CHOP inh, MITF TRPM1 inh, KKLEB tox, CF NFkB block, Peg3 prom inh)
O=C(Nc1cccc(Cl)c1)C1CCCN(S(=O)(=O)c2ccc(F)cc2)C1 (stereo not given)	CHOP inh 99 | CHOP inh conf inactive
CCOC(=O)c1cnc2c(c(C)nn2C)c1Oc1cc(Cl)cc(Cl)c1	none
Cc1nc(SCC(=O)Nc2ccc(F)cc2)c2oc3ccccc3c2n1	CHOP inh 106 | CHOP inh conf inactive
COC(=O)Cc1ccc(NC(=S)NCCO)cc1	none
Cc1nc2ccc(C(=O)NCCc3c[nH]c4ccccc34)cn2c1N(C)C(=O)CCc1ccccc1	none (no result: CHOP inh, MITF TRPM1 inh)
N=C1/C(=C\c2coc3ccccc3c2=O)C(=O)N=C2SC(c3ccncc3)=NN12	CHOP inh 102 | CHOP inh conf inactive
Brc1ccc(C2=CSC3=NCCN23)cc1	none
COc1ccc(-c2cc(C(F)(F)F)nc(SCC(=O)Nc3ccc4c(c3)OCO4)n2)cc1	CHOP inh 99 | CHOP inh conf inactive
COc1ccc(CC(=O)NNC2=Nc3cccc4cccc2c34)cc1	CHOP inh 100 | CHOP inh conf inactive
O=C(Nc1ccccc1-c1nc2ccccc2[nH]1)c1sc2ccccc2c1Cl	CHOP inh 97 (no result: MITF TRPM1 inh, KKLEB tox, CF NFkB block, Peg3 prom inh, HIF-2a inh) | CHOP inh conf 106
O=c1[nH]cnc2c1ncn2C1OC(CO)CC1F (stereo not given)	none (no result: CHOP inh, MITF TRPM1 inh)
C=CCn1c(CCc2cc(C(C)(C)C)c(O)c(C(C)(C)C)c2)n[nH]c1=S	CHOP inh 101 | CHOP inh conf 86
CCOc1ncccc1C(=O)OCC(=O)N1CCC(C)CC1	none (no result: CHOP inh)
CCN(CC)CCn1c(SCC(=O)Nc2ccc(F)cc2)nc2c(sc3ccccc32)c1=O	CHOP inh 103.7 (no result: MITF TRPM1 inh, KKLEB tox, CF NFkB block, Peg3 prom inh, HIF-2a inh) | CHOP inh conf 89.9
Clc1ccc(-c2n[nH]c3c2CCC3)cc1Cl	CHOP inh 98 | CHOP inh conf inactive
CCCC(C)c1nnc(NC(=O)C2CC(=O)N(CCc3ccc(F)cc3)C2)s1 (stereo not given)	none (no result: CHOP inh)
COc1ccccc1C(=O)COC(=O)c1cc(=O)[nH]c2ccccc12	none (no result: CHOP inh)
Cc1c(C(=O)OCC2CCCO2)[nH]c2c1C(=O)CC(c1ccco1)C2 (stereo not given)	none (no result: CHOP inh)
CC1CCN(c2ccccc2NC(=O)c2ccc([N+](=O)[O-])o2)CC1	none (no result: CHOP inh)
CC(C)(NO)/C(=N/O)c1ccc(Br)cc1	CHOP inh 108 | CHOP inh conf inactive
O=S1(=O)C=C(Sc2nc3ccccc3s2)c2ccccc21	none (no result: CHOP inh, MITF TRPM1 inh, KKLEB tox, CF NFkB block, Peg3 prom inh, HIF-2a inh) | CHOP inh conf 115
Cc1nc(SCC(=O)Nc2ccccc2)c2oc3ccccc3c2n1	CHOP inh 96 | CHOP inh conf inactive
CCCOc1ccc(N2C(=O)CC(NNC(=O)c3ccc(COc4ccccc4)o3)C2=O)cc1 (stereo not given)	CHOP inh 102 | CHOP inh conf inactive
Cc1cccc(NC(=O)CNC(=O)[C@H]2O[C@@H](n3ccc(=O)[nH]c3=O)[C@H](O)[C@@H]2O)c1C	none (no result: CHOP inh, MITF TRPM1 inh)
CCCCN=c1scc(-c2ccc3c(c2)NC(=O)CO3)n1N=C1CCCC1	CHOP inh 106 | CHOP inh conf 105
COc1ccc(-n2cccc2/C=C2\C(=N)N3N=C(c4ccco4)SC3=NC2=O)cc1	CHOP inh 102 | CHOP inh conf inactive
CCN1CCc2nc3ccccc3c(C(=O)Nc3ccc(NC(C)=O)cc3)c2C1	none
CCC1C(c2ccccc2)N(C)C(c2ccccc2)CC1(O)c1ccccc1 (stereo not given)	CHOP inh 99 | CHOP inh conf inactive
COc1cccc(OCCSc2nc(C)c(Cc3ccccc3)c(=O)[nH]2)c1	CHOP inh 99 | CHOP inh conf inactive
COc1ccc(-n2c(N)c(C(=O)NCc3ccco3)c3nc4ccccc4nc32)cc1OC	CHOP inh 104 | CHOP inh conf inactive
Oc1ccc(C[C@@H](CN2CCCC2CN2C(=S)NC[C@@H]2Cc2ccccc2)N2C[C@H](Cc3ccccc3)N(CC3CCCCC3)C2=S)cc1 (stereo not given in full)	none (no result: CHOP inh, MITF TRPM1 inh, KKLEB tox, CF NFkB block, Peg3 prom inh)

Assay outcomes: PubChem BioAssay, several laboratories
